From PMC10668032, “Altered binding affinity of SIX1-Q177R correlates with enhanced WNT5A and WNT pathway effector expression in Wilms tumor”
The full ranking holds about 33,000 sequences; the median of “e-score” is about -0.053, and the highest 2% start at about 0.38. The sample holds the highest values, similar sequences and a random draw of the others, so the mix is not that of the screen.

target: T1, SIX1 homeodomain (reference allele) (human, UniProt Q15475 108-198); test: universal protein binding microarray; Universal all-10-mer PBM (8x60K, AMADID 030236), 300 nM GST-tagged protein, Alexa Fluor 488 anti-GST; buffer, salt, pH and temperature not stated (as in Berger); high values mean tight binding; conditions: protein: ivt; tags: N-terminal GST; dsDNA, one strand shown
T1 sequence: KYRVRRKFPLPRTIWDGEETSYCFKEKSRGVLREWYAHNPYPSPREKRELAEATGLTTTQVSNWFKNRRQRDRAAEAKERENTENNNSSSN
In short: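 After in vitro transcription/translation, GST-tagged homeodomains were quantified against a recombinant GST standard curve by anti-GST western blot. They were then placed in duplicate at 300 nM final concentration on universal 'all 10-mer' protein binding microarrays of 8×60K format.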

| Sequence | binding signal |
| --- | --- |
| GGGTTAGA | 0.16 ± 0.0278 E-score |
| TATCCCGA | 0.315 ± 0.0248 E-score |
| GCTATCCA | 0.204 ± 0.0406 E-score |
| CGCTGATA | 0.325 ± 0.0672 E-score |
| ATGTATTG | 0.209 ± 0.0502 E-score |
| TAAAGATA | 0.167 ± 0.162 E-score |
| CGAGTATA | 0.29 ± 0.0819 E-score |
| ATAGATAC | 0.393 ± 0.0221 E-score |
| GATCTAGC | 0.215 ± 0.0211 E-score |
| GGTGTAAC | 0.309 ± 0.00742 E-score |
| CCTATTGA | 0.187 ± 0.0453 E-score |
| TGAGATCA | 0.33 ± 0.0117 E-score |
| ATGCAGTG | 0.153 ± 0.121 E-score |
| ACACCAGC | 0.211 ± 0.0357 E-score |
| GGTTATCA | 0.21 ± 0.00931 E-score |
| ACAGTATC | 0.402 ± 0.0345 E-score |
| CTGGAATC | 0.158 ± 0.0574 E-score |
| AGACGTAT | 0.319 ± 0.0844 E-score |
| CTCGTATA | 0.161 ± 0.055 E-score |
| ATACGAAG | 0.199 ± 0.0115 E-score |
| ACTGATCT | 0.34 ± 0.0165 E-score |
| GATCCATC | 0.364 ± 0.0371 E-score |
| CAAGATCA | 0.242 ± 0.0215 E-score |
| ATCAGATG | 0.319 ± 0.0136 E-score |

| Sequence | binding signal |
| --- | --- |
| GATCGAGA | 0.295 ± 0.041 E-score |
| ACGGATAG | 0.344 ± 0.0201 E-score |
| GTATCGCA | 0.431 ± 0.0148 E-score |
| CCATCCGG | 0.235 ± 0.079 E-score |
| GGTATCAA | 0.486 ± 0.00747 E-score |
| GATATGCA | 0.4032 ± 0.00302 E-score |
| CCTATCAA | 0.288 ± 0.0228 E-score |
| AGGGGGGA | 0.206 ± 0.028 E-score |
| ATGAATAC | 0.2845 ± 0.00167 E-score |
| ATCCGCGA | 0.259 ± 0.011 E-score |
| CCGGATTC | 0.249 ± 0.0385 E-score |
| GATCGTCC | 0.238 ± 0.0474 E-score |
| CACTGATA | 0.404 ± 0.0311 E-score |
| GAATATCC | 0.276 ± 0.0527 E-score |
| GGATCCGA | 0.376 ± 0.0683 E-score |
| GTGGATAA | 0.2486 ± 0.00124 E-score |
| CATACCCA | 0.208 ± 0.066 E-score |
| CCTAGATC | 0.228 ± 0.0313 E-score |
| GGTATATA | 0.384 ± 0.0217 E-score |
| TAATGATA | 0.36 ± 0.0576 E-score |
| GAAGATCA | 0.196 ± 0.071 E-score |
| ATACAATG | 0.248 ± 0.00431 E-score |
| CGCTATCA | 0.34 ± 0.0391 E-score |
| AGGTGTCG | 0.399 ± 0.0161 E-score |

| Sequence | binding signal |
| --- | --- |
| GGATCCAC | 0.317 ± 0.0719 E-score |
| AATCCGCC | 0.212 ± 0.00218 E-score |
| CGATACTA | 0.424 ± 0.0171 E-score |
| CCGGATCC | 0.424 ± 0.034 E-score |
| CCATATAG | 0.211 ± 0.0217 E-score |
| GATCACCC | 0.407 ± 0.0371 E-score |
| ATGATGCC | 0.157 ± 0.00805 E-score |
| TATCAAAA | 0.342 ± 0.1 E-score |
| AGTATTGA | 0.193 ± 0.0395 E-score |
| CGTGTCAC | 0.1957 ± 0.000728 E-score |
| ACCCGAGA | 0.213 ± 0.00331 E-score |
| ATGATAGG | 0.387 ± 0.0153 E-score |
| CATATTAC | 0.219 ± 0.0138 E-score |
| AATACCAG | 0.306 ± 0.0188 E-score |
| AATACCGT | 0.318 ± 0.04 E-score |
| CAGATAAC | 0.191 ± 0.0157 E-score |
| CAATATCA | 0.306 ± 0.111 E-score |
| GATCCGGA | 0.405 ± 0.0443 E-score |
| CGAATATC | 0.308 ± 0.00674 E-score |
| GCGGATAC | 0.43 ± 0.00572 E-score |
| GCATGATA | 0.4269 ± 0.00375 E-score |
| AGATCACT | 0.385 ± 0.0244 E-score |
| AAGATCAC | 0.239 ± 0.0239 E-score |
| AGCGGGAT | 0.289 ± 0.0282 E-score |

| Sequence | binding signal |
| --- | --- |
| ATACGGGG | 0.335 ± 0.018 E-score |
| ATCTTCAG | 0.153 ± 0.0288 E-score |
| ATGATCAG | 0.229 ± 0.031 E-score |
| GATACCCC | 0.4957 ± 0.00126 E-score |
| AATATCTA | 0.259 ± 0.0807 E-score |
| CCATCCGA | 0.218 ± 0.0511 E-score |
| ACCGCTAT | 0.216 ± 0.0322 E-score |
| GCATATCA | 0.449 ± 0.0321 E-score |
| ATATGCGA | 0.276 ± 0.0349 E-score |
| ATTAATCC | 0.316 ± 0.089 E-score |
| GATCGTGA | 0.229 ± 0.0511 E-score |
| CAGTAGTA | 0.154 ± 0.00593 E-score |
| GGTTATAC | 0.261 ± 0.0421 E-score |
| ATCCCATG | 0.311 ± 0.0488 E-score |
| TCATCCGA | 0.255 ± 0.0149 E-score |
| ATTAACAC | 0.258 ± 0.0441 E-score |
| ACGGGGGA | 0.217 ± 0.0264 E-score |
| ATGTATTA | 0.241 ± 0.0485 E-score |
| ATTATCCG | 0.351 ± 0.0414 E-score |
| ATCGGACC | 0.229 ± 0.0739 E-score |
| AGGGGCGG | 0.174 ± 0.127 E-score |
| GTATCTAA | 0.374 ± 0.0214 E-score |
